pAkt inh: blocks phosphorylation of Akt; Neuro2A IGF-stimulated pAkt S473 HTRF, 20 min; stronger effect = lower value; activity change, % for hits at 50 µM; hit rate 0.32% among 360,000; AID 651550; in the data active = activity change below about -80%; inconclusive = mostly about -51% to -80%
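Neuro2A cells in DMEM with 0.5% FBS, overnight at 37 deg C, given compound at single 50 µM final, then IGF (6 nM final) for 20 min at 37 deg C. Lysed; phospho-Akt Ser473 by HTRF after 24 h, 665/615 ratio.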
Six1-Eya2 blk: inhibitors of human Six1/Eya2 interaction; AID 651725; AlphaScreen GST-Six1/His-Eya2 binding, biochemical; stronger effect = lower value; hit rate 0.56% among 360,000; activity change, % (concentration not given with the values); Q15475+O00167
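Homogeneous AlphaScreen proximity assay pairing GST-Six1 with His-tagged Eya2 (added as 5X mix: 250 nM and 500 nM) in 50 mM Tris pH 8.0, 300 mM NaCl, 1 mM TCEP. Glutathione donor and nickel acceptor beads; 1 h, 37 °C, dark.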
CtBP-E1A inh: CtBP/E1A binding inhibition. activity change, % (test concentration not listed). AlphaScreen GST-E1A/His-CtBP binding, 1536-well; stronger effect = lower value. hit rate 0.49% among 340,000
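In 5 uL wells, 23 nL compound meets equimolar GST-E1A and His-CtBP (5X stock 125 nM each) for 2 h, 37 °C. Beads (5X, 50 ug/mL) then 1 h, 37 °C, dark.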
PI5P4K alpha inh: blocks human PI5P4K alpha kinase activity | P48426 | PI5P4Kalpha enzyme, ADP-Glo luminescence, 60 min; stronger effect = lower value | max response, % | hit rate 1.2% among 330,000; active = max response of -50% or lower; inconclusive = between -30% and -50%; inactive = -30% or higher; also: value at the top dose of about 77 µM
Target sequence (P48426 whole entry, looked up): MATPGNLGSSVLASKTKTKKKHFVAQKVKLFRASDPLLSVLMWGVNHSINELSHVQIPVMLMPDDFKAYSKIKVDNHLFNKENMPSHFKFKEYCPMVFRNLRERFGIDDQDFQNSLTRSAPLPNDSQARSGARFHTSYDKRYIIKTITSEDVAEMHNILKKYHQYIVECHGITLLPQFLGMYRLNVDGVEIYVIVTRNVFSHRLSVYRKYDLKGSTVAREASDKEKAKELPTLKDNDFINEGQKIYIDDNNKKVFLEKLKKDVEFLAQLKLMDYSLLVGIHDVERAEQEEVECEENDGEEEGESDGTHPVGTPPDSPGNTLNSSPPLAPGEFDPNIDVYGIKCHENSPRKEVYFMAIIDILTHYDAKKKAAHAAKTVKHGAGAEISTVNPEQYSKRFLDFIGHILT
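Enzyme plus substrate dispensed, test compounds pinned in, then ATP (5 microM final) added. After 60 min at RT, ADP-Glo reagent 1 for 45 min and reagent 2 for 30 min preceded luminescence imaging.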
PI4K2A inh: blocks human PI4K2A kinase activity | Q9BTU6 | purified PI4K2A, ADP-Glo luminescence, 1 h; stronger effect = lower value | activity change, negative = inhibition, % at 76.9 µM | hit rate 0.13% among 420,000 | AID 1346378; in the data active = activity change below about -50%; inconclusive = mostly about -30% to -49%;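 also: -100% = wells without enzyme as full effect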
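In this quantitative HTS, ADP production by PI4K2A was quantified luminescently after 1 h at ambient temperature; 100 microM adenosine served as plate-quality control.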
An asterisk follows results filed as active. A selection: hits, their analogues and other compounds. The true share with any hit is near 1.8%. Rule as the data show it, unless noted: active = activity change below about -65%; inconclusive = mostly about -30% to -63%; inactive = weaker than that. Unless noted, % is scaled to controls: 0 for no effect and ±100 for the full control effect.

How did Cc1cc(/C=N/Nc2ccc([N+](=O)[O-])cn2)c(C)n1-c1ccc(C(=O)O)cc1 do in these assays?
pAkt inh: inactive; Six1-Eya2 blk: inconclusive; CtBP-E1A inh: -13; PI5P4K alpha inh: -84*; PI4K2A inh: -8

What do the screens show for `O=C(CSc1nc2ccccc2nc1SCC(=O)N1CCOCC1)N1CCOCC1`?
Six1-Eya2 blk: 4; CtBP-E1A inh: 1; PI5P4K alpha inh: -5; PI4K2A inh: 6

What do the screens show for `NC(=O)c1c(NC(=O)CSc2nnc(-c3ccco3)n2-c2ccccc2)sc2c1CCC2`?
pAkt inh: inactive; Six1-Eya2 blk: -16; CtBP-E1A inh: -13; PI5P4K alpha inh: -65*; PI4K2A inh: -15

How did Cn1c(=O)n(Cc2ccccc2Cl)c2ccccc21 do in these assays?
pAkt inh: inactive; Six1-Eya2 blk: 7; CtBP-E1A inh: -1; PI5P4K alpha inh: -19; PI4K2A inh: 0

Results for O=C(Cc1cccs1)NCc1cccs1 ?
pAkt inh: inactive; Six1-Eya2 blk: 4; CtBP-E1A inh: 11; PI4K2A inh: 0

Results for C#CCOCCOCCOCCNc1nc(N2CCOCC2)nc(N2CCN(C(=O)CCCCCCCCCCNC(=O)[C@H](CO)n3cc(CCCCCN)nn3)CC2)n1 ?
pAkt inh: inactive; Six1-Eya2 blk: -7; CtBP-E1A inh: -9; PI5P4K alpha inh: -19; PI4K2A inh: -1

How did O=C(c1ccc2c3n(nc2c1)-c1ccccc1CO3)N1CCOCC1 do in these assays?
pAkt inh: inactive; Six1-Eya2 blk: 4; CtBP-E1A inh: 0; PI5P4K alpha inh: inconclusive; PI4K2A inh: -55*

What do the screens show for `COc1ccc2c(C)cc(=O)sc2c1`?
pAkt inh: inactive; Six1-Eya2 blk: 7; CtBP-E1A inh: 4; PI5P4K alpha inh: -6; PI4K2A inh: -3

How did CCOc1ccc2nc(Nc3nc(CSc4nnnn4-c4ccccc4)cc(=O)[nH]3)nc(C)c2c1 do in these assays?
pAkt inh: inactive; Six1-Eya2 blk: -1; CtBP-E1A inh: 0; PI5P4K alpha inh: -3; PI4K2A inh: -1

How did O=C1/C(=C\c2ccccn2)SC(=S)N1c1ccc(S(=O)(=O)Nc2nccs2)cc1 do in these assays?
pAkt inh: inactive; Six1-Eya2 blk: -24; CtBP-E1A inh: -22; PI5P4K alpha inh: -71*; PI4K2A inh: 0

How did Cc1c(NS(=O)(=O)c2cccs2)cccc1-c1nc2cccnc2s1 do in these assays?
pAkt inh: inactive; Six1-Eya2 blk: 3; PI5P4K alpha inh: 0; PI4K2A inh: 2

How did CCC(C)n1nnc2c(=O)oc3ccccc3c21 (configuration not stated) do in these assays?
pAkt inh: -92%*; Six1-Eya2 blk: 0; CtBP-E1A inh: 2; PI4K2A inh: -8

What do the screens show for `Cc1ccc(C)c(OCc2cc(C(=O)N3CCN(C4CCCCC4)CC3)no2)c1`?
pAkt inh: inactive; Six1-Eya2 blk: -15; CtBP-E1A inh: -3; PI5P4K alpha inh: 7; PI4K2A inh: 5

How did COc1ccc(Cl)cc1C(=O)NCC(=O)OCc1ccccc1 do in these assays?
pAkt inh: inactive; Six1-Eya2 blk: -5; CtBP-E1A inh: 11; PI5P4K alpha inh: -2; PI4K2A inh: 1

How did Cc1cc(NC(=O)CSc2ccc3nnc(-c4cccs4)n3n2)no1 do in these assays?
pAkt inh: inactive; Six1-Eya2 blk: inconclusive; CtBP-E1A inh: -68*; PI5P4K alpha inh: -4; PI4K2A inh: 4

Results for CCOc1cc(/C=N/NC(=O)COc2ccc(Cl)cc2)ccc1OS(=O)(=O)c1ccccc1 ?
pAkt inh: inactive; Six1-Eya2 blk: 3; CtBP-E1A inh: -4; PI5P4K alpha inh: 12; PI4K2A inh: 2

How did COc1ccc(-c2nc(-c3ccccn3)no2)cc1 do in these assays?
pAkt inh: inactive; Six1-Eya2 blk: 0; CtBP-E1A inh: 3; PI5P4K alpha inh: inconclusive; PI4K2A inh: -74*

How did COC1=C(Nc2ccc(C)cc2)C(=O)c2ccccc2C1=O do in these assays?
pAkt inh: inactive; Six1-Eya2 blk: -86*; CtBP-E1A inh: -90*; PI5P4K alpha inh: 2; PI4K2A inh: -17

Screening data: PubChem BioAssay, National Center for Advancing Translational Sciences (NCATS)
